Test results: PubChem BioAssay AID652283 (National Center for Advancing Translational Sciences (NCATS), 2013)
Results filed as inconclusive are left out. A number with no mark means an inactive call. The source made the active and inactive calls. Calls come from the whole dose curve; as a rule, active = well fitted inhibition curve with a large enough effect; inconclusive = small, poorly fitted or top-dose-only effect; inactive = no such curve, though single readings can be large or run the other way.

Test: qHTS Assay for Lipid Storage Modulators: COS7 Assay against Probe and Analogs
Conditions: COS7 lipid droplet area, BODIPY imaging, 18 h
Excerpt: Storing lipids as a reservoir for energy or the anabolism of elementary metabolites is a common feature of probably all cells and is conserved from bacteria to humans. The universal cellular lipid storage organelle is the so-called lipid storage droplet (LD). Although ubiquitous, LDs share a simple structure composed of a hydrophobic core that harbors the storage lipids, which is shielded by a droplet-specific phospholipid monolayer to which proteins are attached. The current model of LD biogenesis involves an incorporation of the lipid core into the membrane leaflets of the endoplasmic reticulum (ER) followed by a subsequent budding-like maturation of a LD, which ultimately pinches off. Once released, LD volume can increase by localized lipogenesis or fusion of existing droplets. Storage lipids are re-mobilized enzymatically by lipase activity. Lipase regulation in the adipocyte is heavily studied and involves multiple components including catecholamine signaling, the LD-associated proteins Perilipin and comparative gene identification-58 (CGI-58) and at least two lipases named hormone sensitive lipase (HSL) and adipocyte triglyceride lipase (ATGL). LD regulation outside of the adipocyte is poorly understood and only few components are known. However, there is an urgent need to learn more about ectopic fat depots as mislocalized storage of lipids, for example in the liver or muscle, is an eminent health problem associated with insulin resistance or the metabolic syndrome. We developed a laser-scanning cytometer assay to enable 1,536-well screening and combined the results of the small molecules screen with an RNAi database based on lipid storage. In this assay we tested analogs of the probe against a mammalian cell line (COS7), to see if these small molecules could disrupt lipid storage. NIH Molecular Libraries Probe Production Centers Network [MLPCN] NIH Chemical Genomics Center [NCGC] MLPCN Grant: MH085686 Assay Submitter (PI): Mathias Beller, Max-Planck-Institut fur Biophysikalische Chemie
COS7 cells were obtained from ATCC (CRL-1651), 5500 cells/well were dispensed into Corning 96 well imaging plate (catalog # 3340), and cultured in 100 uL of 1:1 DMEM medium (PAA) contain 10% fetal bovine serum (FBS) for 24 hours at 37 degrees C, 95% humidity, and 5% CO2. The medium was exchanged for compound treatment. Compound treatment occurred in 150 microL serum reduced medium (5% FBS) and 0.2% DMSO in presence of 400 microM oleic acid for 17-18 h. Cells were then fixed (3.7 % formaldehyde in PBS, 5 min), permeabilized (0.1% Triton X100, 5 min) and washed three times with PBS. Lipid droplets (1:2000 BODIPY 493/503) and nuclei (1:1000 Hoechst 33342) were stained for 1h. Imaging was performed in a Zeiss Axiovert automatic microscope. Number of lipid droplet accumulated in […] cells were analyzed using visual examination of the microscopic images and additional quantification by image segmentation using Cell Profiler.

Structure (SMILES)	max response [%]	Potency
CCOc1ccc(CCNC(=O)c2cc3cnccc3n2Cc2cccc(C)n2)cc1OCC	-1.53	
CCOc1ccc(CCNC(=O)c2cc3cccnc3n2Cc2cccc(C)c2)cc1OCC	0	
CCOc1ccc(CCNC(=O)c2cc3ccccc3n2CCN2CCOCC2)cc1OCC		5260 nM (active)
CCOc1ccc(CCNC(=O)c2ccc(C(=O)c3ccccc3)cc2)cc1OCC	-5.7	
CCOc1ccc(CCNC(=O)c2cc3ncccc3n2Cc2cccc(C)c2)cc1OCC	6.92	
CCOc1ccc(CCNC(=O)c2cc3ccncc3n2Cc2cccc(C)c2)cc1OCC	-1.73	
CCOc1ccc(CCNC(=O)c2cc3ccccc3n2Cc2cccc(C)n2)cc1OCC		590 nM (active)
CCOC(=O)C1CCN(C(=O)C2(NC(=O)Nc3ccccc3Cl)CCCC2)CC1		5870 nM (active)
CCOc1ccc(CCNC(=O)c2cc3ccccc3n2Cc2ccccn2)cc1OCC		1660 nM (active)
CCOc1ccc(CCNC(=O)c2cc3cnccc3n2Cc2cccc(C)c2)cc1OCC	-13.8	
CCOc1ccc(CCNC(=O)c2cc3ccccc3n2Cc2cccc(C)c2)cc1OCC		264 nM (active)
CCOc1ccc(CCNC(=O)c2cc3sccc3n2Cc2ccc(F)cc2F)cc1OCC		1180 nM (active)
CCOc1ccc(CCNC(=O)c2cc3ncccc3n2Cc2cccc(C)n2)cc1OCC	-5.54	
CCOc1ccc(CCNC(=O)c2ccccc2)cc1OCC	-7.94	
CCOc1ccc(CCNC(=O)c2cc3ccncc3n2Cc2cccc(C)n2)cc1OCC	-22.2	
